In PubChem BioAssay (NCATS) one finds Potency and max response data, which are given here for 14 molecules.

Several values for one entry are separate records, joined by “and”; a condition that tells them apart may be missing. Equal values may be shown once. Values without a mark were called inactive. Records with an inconclusive call do not appear. Activity calls are given as the source filed them. Unless noted, no rule for the calls is given here.

The first assay deals with astro (control astrocytes). Nature of the assay: Drug repurposing screens with cells derived from glioblastoma tumor samples (AID 1345199; active = well fitted curve in the direction sought with a large enough effect; an effect the other way counts as inactive or inconclusive; also: % is scaled to controls: 0 for no effect and ±100 for the full control effect; nearly all actives have a fitted effect of over 40% in size). As to conditions: viability, ATP luminescence, 48 h; series mostly up to 45.9 µM. A digest of the protocol:
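Four patient lines of CD133+ GBM neurospheres were screened at several concentrations; hits were retested in those lines plus three slower-growing GBM lines, using 48-hour treatment and ATP-based viability.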
`CCC(=O)C(CC(C)N(C)C)(c1ccccc1)c1ccccc1` (stereo not given): the Potency result is “inactive”.

`CN(C)[C@@H]1C(=O)C(C(N)=O)=C(O)[C@@]2(O)C(=O)C3=C(O)c4c(O)cccc4[C@@](C)(O)[C@H]3C[C@@H]12`: the Potency entry was “inactive”.

For `CCCN1CCC[C@@H]2Cc3nc(N)ncc3C[C@H]21`, the Potency entry was “inactive”.

As for `CCCC1CCCCN1` (stereo not given), the Potency result is “inactive”.

Test system in another assay: not listed separately
The experiment in a line: qHTS assay to identify inhibitors of the type 1 interferon - major histocompatibility complex class I in skeletal muscle: Counter screen cell viability and HiBit confirmation (AID 1347412; active = well fitted curve in the direction sought with a large enough effect; an effect the other way counts as inactive or inconclusive; also: nearly all actives have a fitted effect of over 60% in size; also: potency is read from the fitted curve at half-maximal effect). As to conditions: iHSKM muscle cells + IFN-b, HiBiT or CellTiter-Glo, 24 h; Potency: HiBiT; Viability, at 45.9 µM (top of the series). A digest of the protocol:
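Myoblasts (C25cl48, HLA-B HiBiT) seeded in medium without dexamethasone, IFN-b 4 ng/ml added except unstimulated columns; 1 hr later compounds pinned (12-pt 1:3, top 46 uM final). Incubated 24 hrs, lysed 10 min, luminescence measured.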
Turning to `c1ccc2c(c1)OCC(C1=NCCN1)O2` (stereo not given), the Potency result was “inactive”.

For `C[C@H]1O[C@@H](O[C@H]2[C@@H](O)C[C@H](O[C@H]3[C@@H](O)C[C@H](O[C@H]4CC[C@@]5(C)[C@H](CC[C@@H]6[C@@H]5CC[C@]5(C)[C@@H](C7=CC(=O)OC7)CC[C@]65O)C4)O[C@@H]3C)O[C@@H]2C)C[C@H](O)[C@@H]1O`, the Potency is 49.7 nM (active).

`Cc1sc2c(c1C)C(c1ccc(Cl)cc1)=N[C@@H](CC(=O)OC(C)(C)C)c1nnc(C)n1-2`: the Potency entry is “inactive”.

The target in another assay is Nuclear receptor subfamily 1 group I member 2 (Rattus norvegicus) (UniProt Q9R1A7). The experiment in a line: qHTS assay for small molecule activators of the rat pregnane X receptor (rPXR) signaling pathway (AID 651751). Also: 0% is about no effect. As to conditions: rPXR reporter cells, luciferase (One-Glo), 24 h. (Quantitative high-throughput screening tests each substance at several concentrations.)
Chain of Nuclear receptor subfamily 1 group I member 2 (Rattus norvegicus) (Q9R1A7 whole entry, looked up): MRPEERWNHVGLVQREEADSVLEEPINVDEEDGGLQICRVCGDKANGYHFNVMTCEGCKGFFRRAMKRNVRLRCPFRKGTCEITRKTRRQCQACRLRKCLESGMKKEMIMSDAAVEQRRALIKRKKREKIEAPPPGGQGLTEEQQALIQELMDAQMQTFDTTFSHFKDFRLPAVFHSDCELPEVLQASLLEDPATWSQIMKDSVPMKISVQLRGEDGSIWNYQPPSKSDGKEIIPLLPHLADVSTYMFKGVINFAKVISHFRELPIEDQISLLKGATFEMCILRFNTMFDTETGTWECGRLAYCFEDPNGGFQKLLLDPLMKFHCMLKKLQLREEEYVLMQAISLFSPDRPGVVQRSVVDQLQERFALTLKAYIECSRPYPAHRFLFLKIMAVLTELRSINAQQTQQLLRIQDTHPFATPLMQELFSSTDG
With `C[C@]12CCC(=O)C(O)=C1CC[C@@H]1[C@@H]2CC[C@]2(C)C(=O)CC[C@@H]12`, the max response is 2.3%.

In the case of `CCCC(C)(COC(N)=O)COC(=O)NC(C)C` (stereo not given), the max response is 6.19% and 1.57%.

`C[C@H]1O[C@@H](O[C@H]2[C@@H](O)C[C@H](O[C@H]3[C@@H](O)C[C@H](O[C@H]4CC[C@@]5(C)[C@H](CC[C@@H]6[C@@H]5CC[C@]5(C)[C@@H](C7=CC(=O)OC7)CC[C@]65O)C4)O[C@@H]3C)O[C@@H]2C)C[C@H](O)[C@@H]1O`: the max response was -1.87%.

For `C=C(C)[C@H]1Cc2c(ccc3c2O[C@@H]2COc4cc(OC)c(OC)cc4[C@@H]2C3=O)O1`, the max response is -14.4%.

For `N[C@@H](Cc1ccc(N(CCCl)CCCl)cc1)C(=O)O`, the max response is 1.48% and 0.994%.

Take `Cc1cc(SCc2sc(-c3ccc(C(F)(F)F)c(F)c3)nc2C)ccc1OCC(=O)O`: the max response is 13%.

As to `Oc1cc(Cl)ccc1Oc1ccc(Cl)cc1Cl`, the max response is -4.24%.

Turning to `Oc1ccc(Cl)cc1Cc1ccccc1`, the max response is 0.0184% and 1.61%.
